PubChem BioAssay (NCATS)
Inconclusive results are not listed. Values without a mark were called inactive. Calls of active or inactive are those of the source. The call rests on the fitted dose curve; in most records, active means well fitted inhibition curve with a large enough effect; inconclusive means small, poorly fitted or top-dose-only effect; inactive means no such curve, though single readings can be large or run the other way.

test system: Zika virus NS2B-NS3 protease (unlinked complex); assay: Primary screen GU Rhodamine qHTS for Zika virus inhibitors: Unlinked NS2B-NS3 protease assay (AID 1347159); details: Recombinant ZIKV NS2B-NS3 protease, Rhodamine110 substrate fluorescence; series mostly up to 107 µM; activity change, negative = inhibition: at the top concentration; further: nearly all actives have a fitted effect of over 60% in size
How it was run: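 Percent inhibition came from the 15-min rise in Rhodamine110 fluorescence (1.5 microM substrate, ~15% conversion), normalized to no-inhibitor and no-enzyme wells and Hill-fitted. Unlinked protease, 25 nM, pH 8.0 Tris buffer; compounds up to 114 microM, 15-min preincubation.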
On the % scale 0 is the no-effect control and ±100 the full control effect; potency means the concentration at half of the fitted maximal effect.

Row | Structure (SMILES) | activity change, negative = inhibition | Potency
1 | Nc1ncnc2c1ncn2[C@H]1O[C@@H](C(=O)N2CCN(CC(=O)Nc3cccc4c3CNC4=O)CC2)[C@H](O)[C@@H]1O | 79.6% | –
2 | C=CCC1=C[C@]2(OC)[C@H](C)[C@@H](c3ccc(OC)c(OC)c3)O[C@]2(OC)CC1=O | 49.4% | –
3 | C=C1C[C@H](O)[C@@H](O)[C@@]2(C)C1[C@@H](O)[C@H]1OC(=O)C3[C@@H](C)[C@@H](O)[C@H](O)C2[C@]31C (stereo not given in full) | 34.7% | –
4 | CC1(C)Oc2ncnc(N)c2N=C1c1ccc(C2CCC(CC(=O)O)CC2)cc1 (stereo not given) | -13.8% | –
5 | CCC(C)/C=C(C)/C=C/C1=CC2=C(Cl)C(=O)C(C)(O)C(=O)C2(O)C(OC)O1 (stereo not given) | – | 15.8 µM (active)
6 | CC(=O)O[C@H]1[C@H](O[C@H]2CC[C@]34C[C@]35CC[C@]3(C)[C@@H]([C@@]6(C)CC[C@@H](C(C)(C)O)O6)[C@@H](O)C[C@@]3(C)[C@@H]5C[C@H](O[C@@H]3O[C@H](CO)[C@@H](O)[C@H](O)[C@H]3O)[C@H]4C2(C)C)OC[C@@H](OC(C)=O)[C@@H]1O | 39% | –
7 | C[C@@]1(C(=O)O)CCC[C@@]2(C)C3=CC[C@H]4C[C@@]3(CC[C@H]12)CC4(O)CO (stereo not given in full) | 2% | –
8 | C=C1[C@H](OC(C)=O)[C@H]2[C@@H](OC(=O)c3ccccc3)[C@@H](C)C[C@]2(O)[C@@H](OC(C)=O)[C@H](C)/C=C/C(C)(C)C(=O)[C@H](OC(C)=O)[C@H]1OC(C)=O | 5.16% [at 32.5 µM] | –
9 | COC1OC(=O)C2=C1C1(C)CCCC(C)(C)C1CC2O (stereo not given) | -28.8% | –
10 | COc1ccc(O[C@@H]2O[C@H](CO)[C@@H](O)[C@H](O)[C@H]2O)cc1OC | 13.8% | –
11 | CCCC1=CC2=C(CO1)C(=O)C(C)(O)C(OC(=O)c1c(C)cc(OC)cc1O)C2 (stereo not given) | -28.2% [at 57.1 µM] | –
12 | Cc1onc(-c2c(Cl)cccc2Cl)c1CC(=O)NCc1ccc(OCC(F)(F)F)nc1 | 1.76% | –
13 | CCOC(=O)CSc1nc2c(sc3ccccc32)c(=O)n1CCCN1CCCC1 | 34.3% | –
14 | COc1ccc(-n2[nH]c3c(cnc4ccccc43)c2=O)cc1 | 12.4% | –
15 | CC(=O)N[C@H](Cc1c[nH]c2ccccc12)C(=O)OCc1cc(C(F)(F)F)cc(C(F)(F)F)c1 | -17.2% | –
16 | COc1cccc(CN(C(=O)CC(C)(C)C)C2CC(C(=O)N3CCNCC3)N(Cc3ccc4c(c3)OCO4)C2)c1 (stereo not given) | -21.2% | –
17 | CC1=COC(OC2OC(CO)C(O)C(O)C2O)C2C(CO)CC(OC(=O)/C=C/c3ccc(O)cc3)C12 (stereo not given) | -9.61% [at 57.1 µM] | –
18 | C[C@H](/C=C/[C@@]1(O)[C@H](C)CC(=O)CC1(C)C)O[C@@H]1O[C@H](CO[C@@H]2OC[C@@H](O)[C@H](O)[C@H]2O)[C@@H](O)[C@H](O)[C@H]1O | -16.5% [at 57.1 µM] | –
19 | NC(N)=NCCC[C@H](NC(=O)c1sccc1NS(=O)(=O)c1cccc2nsnc12)C(=O)O | -5.82% | –
20 | CCc1nn(CCO)c(CC)c1Oc1cc(C#N)cc(C#N)c1 | 1.06% | –
21 | C[C@@H]1O[C@@H](O[C@@H]2\C=C/C=C\C=C/C=C\C[C@H](C)OC(=O)/C=C\[C@H]3O[C@@H]3C[C@H](O)C[C@]3(O)C[C@@H](O)[C@@H](C(=O)O)[C@H](C2)O3)[C@H](O)[C@H](N)[C@@H]1O | 0% | –
22 | COc1cc(O)cc(O[C@@H]2O[C@H](CO)[C@@H](O[C@@H]3OC[C@](O)(CO)[C@H]3O)[C@H](O)[C@H]2O)c1OC | -12.9% [at 57.1 µM] | –
23 | CC(C)=CC1C[C@](C)(O)[C@@H]2[C@H]3CCC4[C@@]5(C)CC[C@H](O[C@@H]6OC[C@H](O)[C@H](O[C@@H]7O[C@H](CO[C@@H]8O[C@H](CO)[C@@H](O)[C@H](O)[C@H]8O)[C@@H](O)[C@H](O)[C@H]7O)[C@H]6O[C@@H]6O[C@@H](C)[C@H](O)[C@@H](O)[C@H]6O)C(C)(C)[C@@H]5CC[C@@]4(C)[C@@]34CO[C@@]2(C4)O1 (stereo not given in full) | 16.6% [at 32.5 µM] | –
24 | COc1cc2c(cc1O)CC(O)(CO)C(CO)C2c1ccc(OC2OC(CO)C(O)C(O)C2O)c(OC)c1 (stereo not given) | -20.9% [at 57.1 µM] | –
25 | CC1(C)CC[C@]2(C(=O)O)CC[C@]3(C)C(=CCC4[C@@]5(C)CC[C@H](O[C@@H]6O[C@H](C(=O)O)[C@@H](O)[C@H](O[C@@H]7O[C@H](CO)[C@H](O)[C@H](O)[C@H]7O)[C@H]6O[C@@H]6O[C@H](CO)[C@@H](O)[C@H](O)[C@H]6O)C(C)(C)C5CC[C@]43C)[C@@H]2C1 (stereo not given in full) | – | 5.62 µM (active)
26 | O=C(O[C@H]1[C@H](Oc2ccc(O)cc2CO)O[C@H](CO)[C@@H](O)[C@@H]1O)c1ccccc1 | 11.7% [at 57.1 µM] | –
27 | CCOc1ncc(S(=O)(=O)N2CCN(CC)CC2)cc1-c1nc2c(CC)n(CCOC)nc2c(=O)[nH]1 | 3.13% | –
28 | CC1(C)C=Cc2c(ccc3c2N=C2C(C)(C)[C@@H]4C[C@]56CCCN5C(=O)[C@@]4(C[C@]23O)NC6=O)O1 | 7.46% [at 57.1 µM] | –

test system: Zika virus NS2B-NS3 protease (linked construct); assay: Primary screen NINDS Rhodamine qHTS for Zika virus inhibitors (AID 1347160); details: purified NS2B-NS3 protease, Rhodamine110 substrate fluorescence; series mostly up to 33.1 µM; activity change, negative = inhibition: at the top concentration; further: nearly all actives have a fitted effect of over 55% in size
How it was run: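 Rhodamine110-peptide cleavage (1.5 µM substrate) by 25 nM linked NS2B-NS3 enzyme at pH 8.0 (Tris, Tween 20), after 15 min RT preincubation with compounds; 15-min fluorescence change normalized to controls and Hill-fitted.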

Row | Structure (SMILES) | activity change, negative = inhibition | outcome | Potency
29 | C[C@H](O)C(O)(C(=O)OCc1ccccc1NC(=O)CCC(N)C(=O)O)[C@H](C)O (stereo not given in full) | 16% | – | –
30 | CC(O)C1NC(=O)C2CCCN2C1=O (stereo not given) | – | inactive [at 112 µM] | –
31 | OCC1=C[C@@H](O)[C@@H]2C=CO[C@@H](O[C@@H]3O[C@H](CO)[C@@H](O)[C@H](O)[C@H]3O)[C@H]12 | 0.49% | – | –
32 | C=C[C@@]1(C)CCC2=C([C@H]1OC(C)=O)[C@H](OC(C)=O)CC1[C@](C)(C(=O)OC)CC[C@H](OC(C)=O)[C@]21C (stereo not given in full) | 12.6% | – | –
33 | C=C1CC[C@@]2(OC1)O[C@H]1CC3[C@@H]4CC=C5C[C@@H](O)C[C@@H](O[C@@H]6OC[C@H](O)[C@H](O)[C@H]6O[C@@H]6O[C@@H](C)[C@H](O)[C@@H](O)[C@H]6O)[C@]5(C)C4CC[C@]3(C)[C@H]1[C@@H]2C (stereo not given in full) | -2.66% [at 15.1 µM] | – | –
34 | CCC12CCCN3CCc4c(n(c5ccccc45)C(O)C1)C32 (stereo not given) | 7.72% [at 57.1 µM] | – | –
35 | COCCCc1sc(-c2ccccc2)nc1C(=O)Nc1ccccc1-c1nc2cc(CN3CCCC3)cnc2s1 | – | inactive [at 33.1 µM] | –
36 | COc1cc(/C=C/C(=O)O[C@H]2C[C@@H]3C(C(=O)O)=CO[C@@H](O[C@@H]4O[C@H](CO)[C@@H](O)[C@H](O)[C@H]4O)[C@@H]3[C@H]2C)ccc1O | 3.34% | – | –
37 | COC(=O)C1=COC(O[C@@H]2O[C@H](CO)[C@@H](O)[C@H](O)[C@H]2O)[C@@H]2[C@@](C)(O)[C@@H](OC(=O)/C=C/c3ccccc3)C[C@]12O (stereo not given in full) | 15.4% | – | –
38 | CCCN(CCN1CCN(c2ccccc2OC)CC1)C1CCc2ncsc2C1 (stereo not given) | 71.9% [at 57.1 µM] | – | –
39 | CC(=O)O[C@@H]1[C@H](O[C@@H]2O[C@H](CO)[C@@H](O)[C@H](O)[C@H]2O)[C@@H](O[C@@H]2O[C@@H](C)[C@H](O)[C@@H](O[C@@H]3O[C@H](CO)[C@@H](O)[C@H](O)[C@H]3O)[C@H]2O)[C@H](OC(=O)[C@]23CCC(C)(C)C[C@H]2C2=CCC4[C@@]5(C)C[C@H](O)[C@H](O[C@@H]6O[C@H](C(=O)O)[C@@H](O)[C@H](O)[C@H]6O)[C@@](C)(C(=O)O)C5CC[C@@]4(C)[C@]2(C)CC3)O[C@@H]1C (stereo not given in full) | 0.442% [at 10.7 µM] | – | –
40 | Nc1ncnc2c1ncn2[C@H]1O[C@@H](C(=O)N2CCN(CC(=O)Nc3cccc4c3CNC4=O)CC2)[C@H](O)[C@@H]1O | 13.3% [at 57.1 µM] | – | –
41 | C=CCC1=C[C@]2(OC)[C@H](C)[C@@H](c3ccc(OC)c(OC)c3)O[C@]2(OC)CC1=O | 16.5% | – | –
42 | C=C1C[C@H](O)[C@@H](O)[C@@]2(C)C1[C@@H](O)[C@H]1OC(=O)C3[C@@H](C)[C@@H](O)[C@H](O)C2[C@]31C (stereo not given in full) | – | inactive [at 33.1 µM] | –
43 | CC1(C)Oc2ncnc(N)c2N=C1c1ccc(C2CCC(CC(=O)O)CC2)cc1 (stereo not given) | 11.5% [at 57.1 µM] | – | –
44 | CCC(C)/C=C(C)/C=C/C1=CC2=C(Cl)C(=O)C(C)(O)C(=O)C2(O)C(OC)O1 (stereo not given) | – | – | 10 µM (active)

Row | Structure (SMILES) | activity change, negative = inhibition | outcome | Potency
45 | CC(=O)O[C@H]1[C@H](O[C@H]2CC[C@]34C[C@]35CC[C@]3(C)[C@@H]([C@@]6(C)CC[C@@H](C(C)(C)O)O6)[C@@H](O)C[C@@]3(C)[C@@H]5C[C@H](O[C@@H]3O[C@H](CO)[C@@H](O)[C@H](O)[C@H]3O)[C@H]4C2(C)C)OC[C@@H](OC(C)=O)[C@@H]1O | 18.3% [at 57.1 µM] | – | –
46 | C[C@@]1(C(=O)O)CCC[C@@]2(C)C3=CC[C@H]4C[C@@]3(CC[C@H]12)CC4(O)CO (stereo not given in full) | -3.84% | – | –
47 | C=C1[C@H](OC(C)=O)[C@H]2[C@@H](OC(=O)c3ccccc3)[C@@H](C)C[C@]2(O)[C@@H](OC(C)=O)[C@H](C)/C=C/C(C)(C)C(=O)[C@H](OC(C)=O)[C@H]1OC(C)=O | 8.78% [at 15.1 µM] | – | –
48 | COC1OC(=O)C2=C1C1(C)CCCC(C)(C)C1CC2O (stereo not given) | -2.95% [at 57.1 µM] | – | –
49 | COc1ccc(O[C@@H]2O[C@H](CO)[C@@H](O)[C@H](O)[C@H]2O)cc1OC | 31% | – | –
50 | CCCC1=CC2=C(CO1)C(=O)C(C)(O)C(OC(=O)c1c(C)cc(OC)cc1O)C2 (stereo not given) | -21.3% | – | –
51 | Cc1onc(-c2c(Cl)cccc2Cl)c1CC(=O)NCc1ccc(OCC(F)(F)F)nc1 | 26.1% [at 57.1 µM] | – | –
52 | CCOC(=O)CSc1nc2c(sc3ccccc32)c(=O)n1CCCN1CCCC1 | 76.5% [at 57.1 µM] | – | –
53 | COc1ccc(-n2[nH]c3c(cnc4ccccc43)c2=O)cc1 | – | inactive | –
54 | CC(=O)N[C@H](Cc1c[nH]c2ccccc12)C(=O)OCc1cc(C(F)(F)F)cc(C(F)(F)F)c1 | 18.2% [at 57.1 µM] | – | –
55 | COc1cccc(CN(C(=O)CC(C)(C)C)C2CC(C(=O)N3CCNCC3)N(Cc3ccc4c(c3)OCO4)C2)c1 (stereo not given) | 35.4% [at 57.1 µM] | – | –
56 | CC1=COC(OC2OC(CO)C(O)C(O)C2O)C2C(CO)CC(OC(=O)/C=C/c3ccc(O)cc3)C12 (stereo not given) | -9.11% | – | –
57 | C[C@H](/C=C/[C@@]1(O)[C@H](C)CC(=O)CC1(C)C)O[C@@H]1O[C@H](CO[C@@H]2OC[C@@H](O)[C@H](O)[C@H]2O)[C@@H](O)[C@H](O)[C@H]1O | 4.39% | – | –
58 | NC(N)=NCCC[C@H](NC(=O)c1sccc1NS(=O)(=O)c1cccc2nsnc12)C(=O)O | 21.6% [at 57.1 µM] | – | –
59 | CCc1nn(CCO)c(CC)c1Oc1cc(C#N)cc(C#N)c1 | – | inactive | –
60 | C[C@@H]1O[C@@H](O[C@@H]2\C=C/C=C\C=C/C=C\C[C@H](C)OC(=O)/C=C\[C@H]3O[C@@H]3C[C@H](O)C[C@]3(O)C[C@@H](O)[C@@H](C(=O)O)[C@H](C2)O3)[C@H](O)[C@H](N)[C@@H]1O | -5.44% | – | –
